# Assay outcomes: PubChem BioAssay, National Center for Advancing Translational Sciences (NCATS)
# TRPML1 ag: qHTS for Agonists of the Human Mucolipin Transient Receptor Potential 1 (TRPML1); AID 624414, 2012; 410,000 compounds, 0.12% hits; activation, % (test concentration not listed); Mucolipin-1 (Homo sapiens), Q9GZU1; TRPML1-expressing cells, Ca2+ dye fluorescence, FDSS; in the data active = activation above about 50%; inconclusive = mostly about 30% to 49%; also: 0% is about no effect
#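 In this qHTS format, compounds were pin-transferred onto Ca8-dye-loaded TRPML1-DL cells induced with Tet overnight, and intracellular Ca2+ fluorescence was recorded kinetically for 110 s after a 10 s baseline. A subsequent 4uM final 54-4 (EC80) addition followed by a second 110 s read served as the antagonist phase.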
# D3 antag: qHTS of D3 Dopamine Receptor Antagonist: qHTS; D(3) dopamine receptor (Homo sapiens), P35462; D3R cells, DiscoveRx beta-arrestin luminescence, antagonist mode; active compounds read low; max response, negative = inhibition, %; 360,000 compounds, 2.5% hits; in the data active = max response below about -50%; inconclusive = no clear call, values can overlap the other calls; also: % is scaled to controls: 0 for no effect and ±100 for the full control effect
# Target sequence (P35462 whole entry, looked up): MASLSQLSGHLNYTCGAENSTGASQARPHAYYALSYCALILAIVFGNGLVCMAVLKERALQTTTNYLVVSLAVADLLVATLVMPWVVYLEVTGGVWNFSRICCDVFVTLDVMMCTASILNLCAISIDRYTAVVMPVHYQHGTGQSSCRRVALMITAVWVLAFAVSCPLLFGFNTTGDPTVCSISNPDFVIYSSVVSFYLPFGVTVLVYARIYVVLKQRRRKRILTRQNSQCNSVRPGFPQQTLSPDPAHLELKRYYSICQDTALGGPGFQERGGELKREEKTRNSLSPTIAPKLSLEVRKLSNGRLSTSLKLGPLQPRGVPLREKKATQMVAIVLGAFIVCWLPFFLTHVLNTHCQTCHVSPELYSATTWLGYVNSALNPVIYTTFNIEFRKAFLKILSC
#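 Cells expressing the human receptor were seeded at 1500 cells/well, incubated overnight at 37 degrees C in 5% CO2, then exposed to library compounds with dopamine controls for 90 minutes at 37 degrees C before luminescent detection.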
# DRD3 agonist: qHTS of D3 Dopamine Receptor Agonist: qHTS; D(3) dopamine receptor (Homo sapiens), P35462; D3R DiscoveRx beta-arrestin cells, luminescence, 90 min; max activation, %; 410,000 compounds, 0.58% hits; AID 652048, 2013; in the data active = max activation above about 30%; also: 0% is about no effect
#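 Agonist mode: compounds and dopamine controls were applied to plated cells for 90 min at 37 degrees C after an overnight attachment at 1500 cells/well. Luminescent read-out followed 30 - 60 minutes at room temperature with DiscoveRx detection reagent.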
# TRPML1 blocker: qHTS for Inhibitors of the Human Mucolipin Transient Receptor Potential 1 (TRPML1); activity change, negative = inhibition, % (concentration not given with the values); TRPML1-inducible cells, Ca2+ dye fluorescence, FDSS; active compounds read low; inhibition of EC80 agonist-evoked calcium signal; 390,000 compounds, 0.02% hits; in the data active = activity change below about -50%; inconclusive = between about -30% and that limit;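 also: stimulus is agonist 54-4 at its EC80 concentration; % is scaled to controls: 0 for no effect and ±100 for the full control effect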
#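 Tet-induced TRPML1-DL cells loaded with Ca8 no-wash calcium dye were read kinetically on FDSS. Compound addition was followed by EC80 agonist 54-4 (4 uM final); inhibition was read over 110 s.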
# * hit, by the source's call; ? = inconclusive; · = not tested or not shown. A selection: hits, their analogues and other compounds. The true share with any hit is near 2.9%.
SMILES,TRPML1 ag,D3 antag,DRD3 agonist,TRPML1 blocker
COc1ccc(OC)c2c1C(=O)c1ccccc1C2=O,11,14,-1,-13
CCOC(=O)c1nnc(-c2ccc(C)cc2)nc1Sc1ccccc1Cl,0,-85*,6,5
CCCC(=O)Oc1c(Sc2ccc(Cl)cc2)c(C)nn1-c1ccccc1,-1,·,-9,-14
COC(=O)[C@H](CC(C)C)NS(=O)(=O)NC(=O)OC(C)(C)C,0,·,·,·
CN1/C(=C\C=C2/SC(=S)N(CC(=O)O)C2=O)C(C)(C)c2ccccc21,0,-79*,-16,-13
Cc1cc(C)cc(NS(=O)(=O)c2ccc(-c3cc(C)no3)cc2)c1,-1,·,-3,24
O=C1c2ccccc2C(=O)N1CCc1c(-c2[nH]c3ccccc3c2CCN2C(=O)c3ccccc3C2=O)[nH]c2ccccc12,0,15,9,-4
COc1ccc([N+](=O)[O-])cc1NC(=O)CCCOc1ccccc1,2,6,-9,11
O=[N+]([O-])c1ccc(/C=N/N=C/c2ccc([N+](=O)[O-])o2)o1,-1,-81*,-35,5
COc1ccc2nc(SCc3cccnc3)c(C#N)cc2c1,-1,7,1,1
O=C(ONC(=O)C1CCCCC1C(=O)NOC(=O)c1ccccc1)c1ccccc1 (stereo not given),-1,145,82*,13
CCOc1ccc(NC(=O)CC2C(=O)N(c3ccc(Cl)cc3)C(=O)N2Cc2cccs2)cc1 (stereo not given),1,·,18,9
COc1ccc(CCNC(=O)C2CC(c3cc(C(F)(F)F)cc(C(F)(F)F)c3)=NO2)cc1 (stereo not given),-1,5,33*,-5
O=C1C=CC(=O)c2c(O)c(N3CCN(CCO)CC3)c(Cl)c(O)c21,4,-121*,-25,-4
Cc1cc(Cl)c(OCCOCCN2CCCC(C)C2)c(Br)c1 (stereo not given),0,?,-14,-7
C[C@H]1C(c2ccc(F)cc2)=NN(c2ccccc2)[C@@H]1CO,0,10,35*,7
CC1CN(CCCCOc2ccc3ccccc3c2)CC(C)O1 (stereo not given),2,?,-21,1
O=C(CNC1CCCCC1)NN=C(c1ccccc1)c1ccccc1,-1,3,-11,-14
N#Cc1ccc(N)cc1OCCCN1CCCCC1,-1,-52*,-25,1
Cc1n[nH]c(=S)n1/N=C/c1ccccc1OCc1ccc(Cl)cc1,0,-51*,-4,-7
O=C(O)c1ccc(Sc2nnc(-c3cccc(Br)c3)o2)c([N+](=O)[O-])c1,0,-66*,-2,-6
CC1CCCN(CCC(=O)c2ccc(Br)cc2)C1 (stereo not given),3,-1,-15,5
O=c1n(Cc2ccc([N+](=O)[O-])cc2)c2ccccc2c2nc(-c3ccccc3)nn12,1,·,53*,12
CC1CCCN(CCOCCOc2ccc(Br)cc2Cl)C1 (stereo not given),0,-82*,0,-1
COc1ccc(/C=C/CN2CCC(C(=O)NC(c3ccc(F)cc3)c3ccc4ccccc4n3)CC2)cc1 (stereo not given),0,-76*,-13,·
SMILES,TRPML1 ag,D3 antag,DRD3 agonist,TRPML1 blocker
Cc1ccc(C(=O)NNC2=Nc3cccc4cccc2c34)cc1,5,-74*,-25,9
Cc1ccc(NC(=O)c2ccc(NC(=O)C3CCCC3)cc2)c(C)c1,-1,·,·,·
C=CCn1cc(/C=N/Nc2nc3ccccc3[nH]2)c2ccccc21,0,-70*,-32,6
O=C(O)c1cccc(N/N=C(\N=Nc2ccccc2)c2ccccc2)c1,2,-11,-9,42
CC(C)(C)c1ccc(-c2nc(SCCCOc3ccccc3)n3[nH]c(=O)cc3n2)cc1,0,·,14,6
COc1ccc(CC(=O)NCC2COc3ccccc3O2)cc1 (stereo not given),-2,0,2,24
Oc1c(Cl)cc(Cl)cc1/C=C/c1ccc2cccc(O)c2n1,17,1,32*,2
COc1ccccc1C(=O)OCC(=O)Nc1ccc(N2CCCCC2)cc1,-1,·,·,·
Cc1cc(C)c2ccc(C(=O)O)nc2c1O,6,-63*,-6,16
Clc1cccc(Cl)c1CNCCCSc1ncccn1,0,-3,-6,-1
Cc1cccc(NC(=O)c2cc(S(=O)(=O)N(C)c3ccc(F)cc3)ccc2Cl)n1,0,-57*,1,10
N#Cc1cc2ccccc2nc1SCc1cccnc1,0,-83*,14,20
CCOC(=O)Cn1c(=O)n(CC2CCCO2)c2nc(-c3ccc(CC)cc3)nc(C(N)=O)c21 (stereo not given),4,·,-4,-13
Cc1cccc(OC(C)C(=O)Nc2ncn[nH]2)c1 (stereo not given),0,·,9,3
COc1ccc(C)cc1-n1cnc2cc(C(=O)NC3CCCCCC3)ccc21,3,·,-15,8
CCC(C)NC(=O)c1ccc(Cn2c(=O)c3cccn3c3cccnc32)cc1 (stereo not given),-1,·,-9,-14
Cc1cc2c(cc1NC(=O)c1ccccc1C)n(C)c(=O)c(=O)n2C,1,·,5,0
O=C(Nc1ccc(Oc2ccc3ccccc3c2)cc1)c1ccco1,0,6,4,2
CS(=O)(=O)c1sc(C#N)c2c1C(=O)CC(c1ccccc1)C2 (stereo not given),0,-132*,-19,-3
COc1ccc([N+](=O)[O-])cc1NC(=S)NC(NC(=O)Cc1ccc(OC)c(OC)c1)C(Cl)(Cl)Cl (stereo not given),0,-93*,-12,28
Cc1c(Cl)cccc1NC(=O)CN1C(=O)COc2ccc(S(=O)(=O)N3CCCCCC3)cc21,-1,·,6,9
CCN(CC)c1ccc2c(C)c(CO)c(=O)oc2c1,0,-17,8,6
Cc1cccc(Nc2nnc(-n3nc(C)cc3C)c3ccccc23)c1,-1,·,2,-21
Cc1csc2ncnc(N3CCN(C(=S)Nc4ccc(F)cc4F)CC3)c12,0,19,41*,7
COc1cc2[nH]c(=O)n(CCCC(=O)N(C)Cc3ccccc3)c(=O)c2cc1OC,-1,·,2,-5
CCc1nnc(N2CCN(c3ncnc4c3oc3ccccc34)CC2)s1,2,13,0,12
C=CCc1ccc(OCCCNC2CCCC2)c(OC)c1,6,-20,-14,6
CC(C)CCN1CCN(Cc2cccc(C(F)(F)F)c2)CC1CCO (stereo not given),2,-112*,-19,-16
